Screening results (PubChem)
Shown are actives, neighbours in structure and some others; about 21% of the full set was active somewhere.
SARS PLpro yeast = qHTS of Yeast-based Assay for SARS-CoV PLP | Potency, µM (series often up to 32.9 µM), for the others: at the highest dose activity, positive = growth rescue, usual class: activators | AID 485353, 2010 | actives 0.19% (n = 330,000) | S. cerevisiae expressing SARS-CoV PLpro, growth rescue; calls by dose curve; note: potency is the fitted concentration of half-maximal effect; 0% is about no effect; nearly all actives have a fitted effect of over 55% in size
Shiga toxin inh = A qHTS for Small Molecule Inhibitors of Shiga Toxin; actives 9.2% (n = 290,000); inhibition, % at 38.7 µM; AID 2315, 2010; Vero cells, Shiga toxin protein synthesis inhibition reporter; in the data active = inhibition mostly above about 28%, no sharp cut-off; inactive = mostly below about 43%; note: 0% is about no effect
NS1 inh = qHTS Assay for Inhibitors of Influenza NS1 Protein Function; AID 2326, 2010; Potency, µM (titrated, usually from 46.1 µM), inactives show at the highest dose activity, positive = more growth; actives 0.4% (n = 270,000); calls by dose curve; note: potency is the fitted concentration of half-maximal effect; actives are rising curves; nearly all actives have a fitted effect of over 50% in size
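Recovery from NS1-induced slow growth read by OD600 in budding yeast switched to galactose assay medium (pH 6.0, -URA) at 1:100 dilution. Compound 23 nl per well; the matching strain lacking NS1 serves as control.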
Pf growth 48h = Primary qHTS for delayed death inhibitors of the malarial parasite plastid, 48 hour incubation | actives 5.9% (n = 310,000) | P. falciparum luciferase growth in erythrocytes, 48 h | Potency, µM (titrated, usually from 28.7 µM), without a hit: at the top dose activity change, negative = inhibition, actives largely listed as inhibitors | AID 504832, 2011; note: potency is the fitted concentration of half-maximal effect; % is set by controls: 0 for no effect and ±100 for the full control effect
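Compounds are pin-transferred into medium, infected erythrocytes (2% hematocrit, 0.1% parasitemia final) are added, and plates sit one parasite generation at 37 C in 5% CO2. Detection reagent is then added and luminescence measured.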
Cycloheximide cs = Cycloheximide Counterscreen for Small Molecule Inhibitors of Shiga Toxin | cell reporter, cycloheximide protein synthesis inhibition counterscreen | AID 2314, 2010 | actives 12% (n = 300,000) | max response, %; in the data active = max response mostly above about 13%, no sharp cut-off; inactive = mostly below about 14%; note: read at 38.3 µM for the half of the compounds with a filed dose; 0% is about no effect
Pf growth 96h = Primary qHTS for delayed death inhibitors of the malarial parasite plastid, 96 hour incubation. P. falciparum luciferase reporter growth, 96 h. Potency, µM (doses to about 28.7 µM), for the others: at the highest dose activity change, negative = inhibition, usual class: inhibitors. actives 6.9% (n = 320,000). AID 504834, 2011; note: potency is the fitted concentration of half-maximal effect; % is set by controls: 0 for no effect and ±100 for the full control effect
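Compounds incubated with erythrocytes infected by luciferase-expressing P. falciparum (2% hematocrit, 0.05% parasitemia final) for 96 hours, 37 C in 5% CO2. Growth inhibition scored as decreased luciferase luminescence.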
* = called active by the depositor; ? = inconclusive; / = no result shown; [ ] = remark or other dose. Unless noted, calls come from the whole dose curve; as a rule, active = well fitted inhibition curve with a large enough effect; inconclusive = small, poorly fitted or top-dose-only effect, or another doubt; inactive = no such curve, though single readings can be large or run the other way.

SMILES	SARS PLpro yeast	Shiga toxin inh	NS1 inh	Pf growth 48h	Cycloheximide cs	Pf growth 96h
COc1cccc(/C=N/NC(=O)c2ccccc2N(Cc2ccccc2)S(=O)(=O)c2ccccc2)c1OC	3%	32	?	?	1	12µM*
COc1cc(C)c(NC(=O)Cc2ccsc2)cc1OC	6%	12	20%	0%	0	0%
CCCC(=O)c1ccc(N2CCCCC2)c(F)c1	0%	94*	-2%	38%	47*	3%
COCCn1c(SCc2ccc(F)cc2)nc2c1c(=O)[nH]c(=O)n2C	5%	-10	17%	-13%	-2	13µM*
OC1c2ccccc2N=C2CCCN21 (stereo not given)	/	-6	/	/	-3	/
CCOC(=O)c1ccc(S(=O)(=O)N2CCN(C(=O)c3cc4ccccc4o3)CC2)cc1	-2%	/	/	9.3µM*	/	?
Cc1cc[n+](CC(=O)N2CCCc3ccccc32)cc1	1%	12	/	0%	-3	-1%
CCOc1ccc(C(=O)Nc2cc(S(=O)(=O)Nc3ccccc3Cl)ccc2N2CCOCC2)cc1	-10%	5	?	?	10	2.6µM*
O=C(Nc1nc2c(s1)CCCC2)c1cccnc1	-1%	70*	0%	70%	52*	9%
C=CCn1c(O)c(N=Nc2nc3ccccc3c(=O)n2-c2ccccc2)c2ccccc21	1%	-7	-3%	13%	1	?
Cc1ccc(S(=O)(=O)Nc2cccc(C(=O)NCC(c3ccco3)N3CCCC3)c2)cc1F (stereo not given)	-13%	/	/	?	/	?
NC1=NC(=O)/C(=C/c2ccccc2OS(=O)(=O)c2ccccc2)S1	18%	-4	7%	10µM*	-1	-3%
CCCNC(=O)c1ccc2c(=O)c(O)c(-c3cccc(Br)c3)[nH]c2c1	?	-6	-3%	?	-4	?
Cc1cccc(C)c1NC(=O)CN(C)C(=O)c1ccccc1Cc1ccccc1	4%	/	/	?	/	?
O=C(NC1CCN(C(=O)NC2CCCCC2)CC1)c1ccco1	0%	19	-1%	1%	-3	/
Cc1ccccc1C(=O)Nc1ccc(-c2nc3ccc(C(=O)c4ccccc4)cc3[nH]2)cc1	-8%	17	-13%	8.3µM*	19	?
Fc1ccc(/C=N/Nc2nc3ccccc3[nH]2)cc1F	-7%	118*	/	0.66µM*	36*	0.52µM*
Brc1ccccc1OCCCN1CCOCC1	8%	50*	10%	24%	32*	9%
CC(C)(C)c1ccc(C(=O)Nc2ccc(Cl)cc2)cc1	-7%	101*	2%	128%	43*	110%
O=C(O)c1cc(-c2ccc(/C=N/Nc3ccc([N+](=O)[O-])cn3)o2)ccc1Cl	-1%	-11	/	1%	8	0%
CCCCN1CN=C(Nc2nc3ccccc3o2)NC1	-1%	116*	3%	57%	62*	159%
CCc1nc2ccc(N3CCN(C)CC3)cc2nc1CC	1%	40	/	145%	25*	91%
Cc1cccc(NC(=O)COC(=O)c2ccc(S(=O)(=O)N3CCCC3)cc2)c1	-5%	/	/	-27%	/	10%
CC(=O)OCC(NC(=O)C(COCc1ccccc1)NC(=O)OC(C)(C)C)C1OC(n2cc(C)c(=O)[nH]c2=O)C(OC(C)=O)C1OC(C)=O (stereo not given)	/	-2	/	/	1	/
Cc1nc(SCC(=O)Nc2ccc3c(c2)OCCO3)nc(C)c1C	-1%	16	/	3%	13	24%
SMILES	SARS PLpro yeast	Shiga toxin inh	NS1 inh	Pf growth 48h	Cycloheximide cs	Pf growth 96h
CC(C)(CN)CN	/	/	0%	/	/	/
COc1ccc(N2CCN(c3ccc(C(=O)O)cc3[N+](=O)[O-])CC2)cc1	1%	31	-3%	35%	12*	-1%
O=C(N/N=C/c1cc(Br)cc(Br)c1O)c1cccc(N2CCCC2=O)c1	2%	-5	2%	75%	-2	10µM*
O=C(COc1ccccc1F)N1c2ccccc2CCc2ccccc21	8%	-10	-6%	-22%	-3	?
Cc1ccc(OC(=O)CCC(=O)N2CCc3ccccc32)cc1	-1%	-18	-9%	12%	-6	12%
CCOc1cc(/C=C(\C#N)C(=O)Nc2ccccc2[N+](=O)[O-])ccc1OCc1cccc2ccccc12	0%	23	1%	33%	9	52%
O=C(O)CNC(=O)c1ccccc1I	/	-10	/	2%	-5	12%
CC1=NN(C(N)=S)C(=O)C1N=Nc1ccc(O)cc1 (stereo not given)	-1%	32*	6%	48%	24*	23%
Cc1ccc(S(=O)(=O)N2C[C@@H]3[C@H]4CC[C@H](C4)[C@@H]3[C@@H](C)[C@H]2C#N)cc1	-52%	/	/	/	/	/
COC(=O)CCc1nc2cc(Cl)ccc2n(Cc2ccccc2)c1=O	-1%	-23	-16%	-25%	7	-17%
O=[N+]([O-])c1ccc(NC(=S)N2CCc3ccccc32)cc1	-5%	42*	-43%	25%	29	?
CCc1cc(-c2[nH]ncc2-c2ccc([N+](=O)[O-])cc2)c(O)cc1OC	-12%	-5	-71%	4.7µM*	-2	-29%
O=C(COC(=O)/C=C/c1ccco1)Nc1ccc(F)cc1Cl	0%	-5	-5%	34%	12	13%
CCCCCCCNC(=O)C1(CC2CC(c3cccc(Br)c3)=NO2)CCN(C(=O)CCCCCBr)CC1 (stereo not given)	2%	/	/	13µM*	/	?
CCOC(=O)c1ccc(NC(=O)NCCN2CCCCC2)cc1	3%	-1	-1%	-25%	9.3*	/
O=C(Nc1ccc(F)c(F)c1)c1ccc2c(c1)OCO2	-10%	100*	-7%	168%	94*	2.3µM*
S=C(NCCCN1CCOCC1)Nc1ccc(-c2nc3ccccc3[nH]2)cc1	-1%	38	/	?	28	?
CCOc1ccc(N=Nc2ccc(O)c3ncccc23)cc1	1%	3	4%	0.74µM*	-2	-3%
COC(=O)C1=C(COc2ccc(C=O)cc2OC)NC(=O)NC1c1cc(C)ccc1C (stereo not given)	-8%	-11	20%	0%	-1	28%
COc1ccc(OCC(=O)Nc2ccc(Cl)cc2)cc1	-2%	61*	-5%	6%	19*	-12%
Cn1ncc(Cl)c1C(=O)Nc1ccc(CN2CCCCC2)cc1	1%	31	-3%	-25%	0	50%
CCOc1cc(C(=O)Nc2ccc(C(=O)NCCN(CC)CC)cc2)ccc1OCC(=O)N1CCOCC1	2%	/	/	?	/	-4%
CC(/C=N/NC(=O)c1ccco1)=C\c1ccccc1	-12%	89*	/	54%	24*	42%
O=C(NC(=S)Nc1nc2c(s1)CCCC2)c1ccc(C(=O)c2ccccc2)cc1	-15%	12	12%	-2%	17	4%
COc1c(OC(C)=O)ccc(/C=C/c2ccc3cccc(OC)c3n2)c1[N+](=O)[O-]	-37%	41*	20%	?	22*	?
